The results in this text go back to PubChem BioAssay.

Structures are written as SMILES. Active and inactive are the calls of the source. Unless noted, how the calls were made is not given here.

Assay [1] deals with XIP peptide (Xip251-270) binding. Nature of the assay: XIP fragment 251-270 binding compounds – biochemical, small-molecule microarray, fluorescence 635/667 nm, 0.1 µg/mL protein, primary screen (AID 1182). As to conditions: fluorescent protein binding, 635 nm, higher = more signal, called active from +8 up or from −8 down.
Another assay concerns XIP peptide (Xip251-270). Nature of the assay: compounds binding XIP fragment 251-270 – biochemical, small-molecule microarray, fluorescence 635/667 nm, 0.5 µg/mL protein, primary screen (AID 1183). As to conditions: fluorescence 635 nm, higher = more signal.
The nature of assay [2]: blood-stage malaria parasite viability loss – strain 3D7, DAPI fluorescence, 100 nL, primary screen (AID 1184).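 Further: parasites grown inside human red blood cells in medium with human serum.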 As to conditions: P. falciparum 3D7 growth, 3 d, higher = more signal.
In assay [3] the target is Homeobox protein Hox-A13 (Mus musculus) (UniProt Q62424). Nature of the assay: disruptors of Hoxa13 oligonucleotide interaction – biochemical, fluorescence polarization, labeled oligonucleotide, primary screen (AID 1185). Particulars: Hoxa13:DNA binding, 15 min, higher = more signal, called active from +8 up or from −8 down. Background: Fluorescence polarisation rises when a labelled molecule tumbles more slowly, as on binding a larger partner.

The nature of assay [4]: blockers of DNA damage checkpoint Chk1 activation – imaging, HeLa, hydroxyurea, phospho-Chk1 antibody, percent positive cells, primary screen (AID 1186). Particulars: hydroxyurea-induced phospho-Chk1 immunofluorescence imaging, higher = more signal.
A short description of assay [5]: blockers of DNA damage checkpoint Chk1 activation – imaging, HeLa, hydroxyurea, phospho-Chk1 nuclear intensity, primary screen (AID 1187). As to conditions: hydroxyurea-induced phospho-Chk1 immunofluorescence imaging, higher = more signal.

Sequence of Homeobox protein Hox-A13 (Mus musculus) (Q62424 whole entry, looked up): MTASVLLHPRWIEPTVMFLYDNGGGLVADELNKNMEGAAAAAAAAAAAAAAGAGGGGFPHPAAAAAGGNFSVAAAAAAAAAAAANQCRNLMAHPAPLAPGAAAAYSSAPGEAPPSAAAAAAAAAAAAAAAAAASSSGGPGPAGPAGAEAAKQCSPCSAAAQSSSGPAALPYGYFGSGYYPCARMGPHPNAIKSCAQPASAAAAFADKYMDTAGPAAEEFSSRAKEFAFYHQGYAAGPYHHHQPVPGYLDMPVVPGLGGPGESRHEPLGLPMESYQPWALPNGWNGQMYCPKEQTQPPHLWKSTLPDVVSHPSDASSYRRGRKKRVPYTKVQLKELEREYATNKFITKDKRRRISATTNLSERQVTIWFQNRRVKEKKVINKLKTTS

Turning to `Cc1ccc(F)cc1S(=O)(=O)N[C@@H]1CCN(Cc2ccc(Oc3ccccc3)cc2)C1`, the composite z-score in assay [1] is 0.401 (inactive); in the assay with XIP peptide (Xip251-270), -0.0723. For the same compound, the z-score is -0.954 in assay [2], -5.64 (inactive) in assay [3], 0.659 (inactive) in assay [4] and 0.735 (inactive) in assay [5].

Regarding `O=C1O[C@H](c2ccccc2)[C@H](c2ccccc2)N2[C@H]1[C@@H](C(=O)O)[C@]1(C(=O)Nc3ccccc31)[C@H]2c1ccc(O)cc1`, the composite z-score was 0.624 (inactive) in assay [1] and 0.212 with XIP peptide (Xip251-270). In addition, the z-score in assay [2] is -0.0758; in assay [3] it was -5.84 (inactive); in assay [4], 0.0422 (inactive); in assay [5], -0.426 (inactive).

On to `COc1ccc(C(O)C2C=CC3C(=O)N(c4ccccc4)C(=O)C3N2Nc2ccc(C#N)cc2)c2ccccc12` (stereo unspecified), for which the composite z-score is 1.41 (inactive) in assay [1] and 0.728 in the assay on XIP peptide (Xip251-270). In addition, the z-score is -0.683 in assay [2], 0.744 (inactive) in assay [3], -0.294 (inactive) in assay [4] and -0.468 (inactive) in assay [5].

On to `O=C1OC[C@@H](c2ccccc2)N2CC(/C=C/c3ccccc3)=CC12` (stereo partly specified), for which the composite z-score in assay [1] is 0.587 (inactive); with XIP peptide (Xip251-270) it was 0.0221. Also, the z-score is 0.643 in assay [2], -1.36 (inactive) in assay [3], -0.303 (inactive) in assay [4] and -0.493 (inactive) in assay [5].

For the compound `CC(CO)N1C(=O)[C@@H]2C3C(=O)OCCC/C=C\[C@H]3OC23C=CCN(Cn2nnc4ccccc42)C(=O)[C@@H]13` (stereo partly specified), the composite z-score was -0.584 (inactive) in assay [1] and 0.475 in the assay on XIP peptide (Xip251-270). Moreover, the z-score is 0.357 in assay [2], -2.97 (inactive) in assay [3], -0.235 (inactive) in assay [4] and 0.103 (inactive) in assay [5].

On to `C=CCC(OC(C)=O)[C@@H]1[C@@H](N(Cc2cc3ccccc3o2)C(=O)c2ccc(C)cc2)c2cc(OCCCO)ccc2N1C(=O)Cc1ccc2ccccc2c1` (stereo partly specified), for which the composite z-score in assay [1] is -0.303 (inactive); in the assay on XIP peptide (Xip251-270) it was -0.419. Further, the z-score is -0.429 in assay [2], -1.45 (inactive) in assay [3], 0.0151 (inactive) in assay [4] and 0.0749 (inactive) in assay [5].

Take `Cc1ccc(S[C@]2(C(=O)NCc3ccccc3)CC(=O)N(C(C)C)[C@@H]2c2ccc(CO)cc2I)cc1`: the composite z-score in assay [1] is 1.17 (inactive); with XIP peptide (Xip251-270), 0.809. Further, the z-score in assay [2] was 0.257; in assay [3] it was -2.88 (inactive); in assay [4], 0.422 (inactive); in assay [5], 0.953 (inactive).

With `CCCC[C@@H]1C[C@H]1[C@@H](NC(=O)c1ccccc1)c1ccc(Cl)cc1`, the composite z-score was -0.778 (inactive) in assay [1] and -2.03 in the assay with XIP peptide (Xip251-270). The z-score in assay [2] is -0.385; in assay [3] it was -3.04 (inactive); in assay [4], 0.413 (inactive); in assay [5], -0.524 (inactive).

Consider `COC(=O)[C@@]1(Cc2ccccc2)[C@H]2c3cc(C(=O)N4CCCC4)n(Cc4ccsc4Br)c3C[C@H]2CN1C(=O)c1ccccc1`, for which the composite z-score is 0.427 (inactive) in assay [1] and 0.77 in the assay with XIP peptide (Xip251-270). Further, the z-score in assay [2] is -1.16; in assay [3], -3.29 (inactive); in assay [4], 0.17 (inactive); in assay [5], 0.498 (inactive).

With `Cc1c(NC(=O)/C(C#N)=C/C=C/c2ccccc2[N+](=O)[O-])c(=O)n(-c2ccccc2)n1C`, the composite z-score is 4.09 (inactive) in assay [1] and 0.552 in the assay with XIP peptide (Xip251-270). The z-score in assay [2] is -0.758; in assay [3] it was -3.54 (inactive); in assay [4], 0.432 (inactive); in assay [5] it was 0.721 (inactive).

On to `NCCCCCCNC(=O)[C@@H]1C[C@@H]2C(=O)N3CCC[C@H]3C(=O)N2[C@@H]1c1ccc(O)cc1`, for which the composite z-score was -0.386 (inactive) in assay [1] and 0.664 in the assay on XIP peptide (Xip251-270). For the same compound, the z-score was 1.42 in assay [2], -2.07 (inactive) in assay [3], 0.683 (inactive) in assay [4] and 0.289 (inactive) in assay [5].

Take `O=C(NC1CC1)[C@@H]1c2ccccc2C(=O)N(Cc2ccccc2)[C@H]1c1ccc(CO)cc1`: the composite z-score in assay [1] is 1.38 (inactive); in the assay on XIP peptide (Xip251-270), 0.752. Besides, the z-score in assay [2] was -1.55; in assay [3], -2.86 (inactive); in assay [4], -0.556 (inactive); in assay [5] it was -0.679 (inactive).

As to `C=CCN1C(=O)[C@@]2(O[C@@H](CCO)[C@H]([Si](C)(C)c3ccc(OC)cc3)[C@H]2C)c2cc(N3C(=O)c4ccccc4Oc4ccccc43)ccc21`, the composite z-score was 0.227 (inactive) in assay [1] and 0.536 in the assay on XIP peptide (Xip251-270). Besides, the z-score in assay [2] is -2.52; in assay [3], -4.25 (inactive); in assay [4], -0.948 (inactive); in assay [5], -0.004 (inactive).

With `CO[C@H]1O[C@H](CO)[C@@H](OC(=O)c2ccc(Br)cc2)[C@@H]2OC(=O)[C@@H](Cc3ccc4ccccc4c3)C/C=C/C[C@H](Cc3ccc4ccccc4c3)C(=O)O[C@@H]12`, the composite z-score in assay [1] was 1.08 (inactive); in the assay with XIP peptide (Xip251-270), 0.266. Also, the z-score was -0.0936 in assay [2], -5.67 (inactive) in assay [3], -0.555 (inactive) in assay [4] and -0.449 (inactive) in assay [5].

Take `COc1ccc(NC(=O)O[C@H]2[C@H](OC(=O)Nc3ccc4c(c3)OCO4)[C@@H](OC(=O)Nc3ccc4c(c3)OCO4)[C@@H](OC)O[C@@H]2CO)cc1`: the composite z-score was 1.61 (inactive) in assay [1] and 0.877 in the assay on XIP peptide (Xip251-270). The z-score in assay [2] was -2.04; in assay [3], -6.9 (inactive); in assay [4] it was -0.0538 (inactive); in assay [5], 0.419 (inactive).

On to `CCOC(=CC(=O)OC)CC(O)c1cccc(Cl)c1` (stereo unspecified), for which the composite z-score in assay [1] is 2.68 (inactive); in the assay with XIP peptide (Xip251-270) it was 0.893. Moreover, the z-score is -0.368 in assay [2], -3.53 (inactive) in assay [3], -0.119 (inactive) in assay [4] and 0.219 (inactive) in assay [5].
